Reference: PubChem BioAssay (NCI)
The panel holds about 79,000 compounds, 15% with a hit somewhere; the sample as a whole holds those more often. Unmarked numbers belong to inactive results. Activity calls are given as the source filed them. Cut-off read from the data, not from the text of the source: active = growth inhibition above about 70%; inactive = the rest. Where a SMILES comes first, the peptide text is derived from it. The star is where a group is joined. Trt = c1ccc(C(c2ccccc2)(c2ccccc2)*)cc1; Cbz = O=C(OCc1ccccc1)*; Bz = O=C(c1ccccc1)*

Assay: NCI Yeast Anticancer Drug Screen. Data for the sgs1 mgt1 strain (AID 161);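 note: 0% = growth of cultures given vehicle only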
Conditions: S. cerevisiae sgs1 mgt1 strain, at 50.0 µM, stronger effect = higher value
Method: Growth inhibition of yeast strains with defined genetic alterations is measured as a screen for potential anti-cancer activity. Selected strains with alterations in DNA damage repair or cell cycle control were exposed to compounds and growth inhibition was measured relative to vehicle treated controls. The strain used in this assay is sgs1 mgt1
For `CCC(NC(C)c1ccccc1)C(O)c1ccc(OCc2ccccc2)c(OCc2ccccc2)c1` (stereo not given), the growth inhibition was 92.3% (active). With `CCC(=O)c1cccc(-c2ccccc2)c1CC` the growth inhibition was 15.9%. With `O=C(NC/C=C/Br)Oc1cccc2ccccc12` the growth inhibition was 0.9%. For `O=C(Cn1c(=O)oc2ccc(C(=O)c3ccc(F)cc3)cc21)c1ccccc1`, the growth inhibition was -6.25%. Work on `CC(Cc1ccccc1)c1ccccc1` (stereo not given) yielded a growth inhibition of 10.7%. `CC(=O)OCC1OC(n2c3c(c(-c4ccc(Cl)cc4)c(C#N)c2=S)C(=O)CC(C)(C)C3)C(OC(C)=O)C(OC(C)=O)C1OC(C)=O` (stereo not given) showed a growth inhibition of 12.6%. Molecule `COc1cc(/C=C(\C#N)c2ccccn2)cc(Br)c1O` has a growth inhibition of -3.9%. Molecule `CCc1c2c(nc3ccc(O)cc13)-c1cc3c(c(=O)n1C2)COC(=O)[C@]3(O)CC` has a growth inhibition of -5.9%. In the case of `CNC(CCCC1CCCCC1)C(=O)O` (stereo not given), the growth inhibition is reported as -0.15%. Molecule `O=C(O)c1ccc(CC2CCCC2)cc1` has a growth inhibition of 21.4%. `O=c1[nH]c(=O)n(C2CC(O)C(CO)O2)c2ncncc12` (stereo not given) gave a growth inhibition of 4.45%. For `OCC(F)(F)C(F)(F)C(F)(F)C(F)(F)C(F)(F)C(F)(F)C(F)(F)C(F)F`, the growth inhibition was -30.8%. In the case of `O=c1cc(N2CCOCC2)n2c(ccc3ccccc32)n1`, the growth inhibition is reported as -10.4%. `CCCCCCCCCCCCCCCCCC(=O)Nc1nc(N)nc(N)n1` gave a growth inhibition of 3.6%. With `Cc1ccc(C(=O)/C(C#N)=C/Nc2c(C)n(C)n(-c3ccccc3)c2=O)cc1` the growth inhibition was 20.1%. In the case of `C=CCn1c(SC)nc2c(c1=O)CCCC2`, the growth inhibition is reported as -5.4%. In the case of `CC(=O)CC(=O)NC(C)(C)CC(C)(C)C`, the growth inhibition is reported as -31.8%. `CC(SC(=S)N1CCOCC1)C(=O)O` (stereo not given) showed a growth inhibition of -1.6%. For `CC(=O)Nc1ccc2nc(/C=C/c3ccc(N(C)C)cc3)c(=O)oc2c1`, the growth inhibition was 25.5%. With `C(=C\c1csnn1)/c1ccc(/C=C/c2csnn2)cc1` the growth inhibition was 7.7%. In the case of `OC(CCCN1CCN2CCc3[nH]c4ccccc4c3C2C1)c1ccc(F)cc1` (stereo not given), the growth inhibition is reported as 13.7%. `COC(=O)C(CSC(=O)c1ccccc1)NC(=O)CNC(=O)CNC(=O)C(CCCCNC(=O)OCc1ccccc1)NC(=O)CNC(=O)C(CSC(c1ccccc1)(c1ccccc1)c1ccccc1)NC(=O)OCc1ccccc1` (stereo not given) (Cbz-C(Trt)GK(Cbz)GGC(Bz)-OMe; configuration not given here) showed a growth inhibition of 25.8%. Molecule `CCCC(C)NC(=O)c1ccc(Cl)c(Cl)c1` (stereo not given) has a growth inhibition of 13.1%. With `CC(C)(C)C(=O)C(C(c1ccccc1)N1CCOCC1)N1CCOCC1` (stereo not given) the growth inhibition was -33.6%. `CCOC(=O)c1ccc(OCC)cc1O` showed a growth inhibition of 0.6%. `CCCCOC(=O)c1cccc2c1-c1ccccc1C2=O` gave a growth inhibition of -2%. For `CC1(C)C(=O)/C=C\C(=O)C(C)(C)C2=CC=C(O2)C(C)(C)C(=O)C(Br)C(Br)C(=O)C(C)(C)C2=CC=C1O2` (stereo not given), the growth inhibition was -68.5%. `CNC(=S)N(C)/N=C/c1ccccc1` showed a growth inhibition of -3.75%. For `C#CCNC(=O)NC(CCCCNC(=O)OCc1ccccc1)C(=O)OCc1ccccc1` (stereo not given), the growth inhibition was -10.8%. Work on `Nc1ccc(N=Nc2c(S(=O)(=O)O)cc3cc(S(=O)(=O)O)cc(O)c3c2O)cc1` yielded a growth inhibition of -29.5%. In the case of `C[N+](C)(C)C1C2(CCCCC2)NC(=O)C12CCCCC2` (stereo not given), the growth inhibition is reported as -11.5%. In the case of `COC1OC2COC(c3ccccc3)OC2C(OC(C)=O)C1OS(=O)(=O)c1ccc(C)cc1` (stereo not given), the growth inhibition is reported as -5.35%. `Nc1c(Cl)cc2c(c1Br)Cc1cc(F)ccc1-2` gave a growth inhibition of -3.55%. In the case of `Cc1ccc(N=C=Nc2ccc(C)cc2)cc1`, the growth inhibition is reported as -3.05%. Work on `CC(C)CCN(CC(C)C)C(=O)c1ccc([N+](=O)[O-])cc1` (tested in a mixture with another compound) yielded a growth inhibition of 8.75%. Work on `CC1C(O)CC2(C(C)C)CC12` (stereo not given) yielded a growth inhibition of -8.7%. Molecule `OC1C(OCc2ccccc2)OC(COCc2ccccc2)C(OC2OC(COCc3ccccc3)C(OCc3ccccc3)C(OCc3ccccc3)C2OCc2ccccc2)C1OCc1ccccc1` (stereo not given) has a growth inhibition of -13.8%. `O=C(c1ccccc1)C1CCCCN1C(=O)c1ccccc1` (stereo not given) showed a growth inhibition of -4.6%. Work on `O=C(NNC(=O)C(F)(F)F)C(F)(F)F` yielded a growth inhibition of -5.1%. `COC1OC(CCl)C(Cl)C(Cl)C1O` (stereo not given) gave a growth inhibition of 4.55%.
